SW480 rerep: DNA re-replication induction in SW480 cells; SW480 DNA re-replication, Hoechst DNA content imaging, 48 h; Potency, µM (series often up to 46.1 µM), inactives show at the highest dose re-replication activation, hits mostly activators; hit rate 1.8% among 340,000; AID 624297; also: potency is read from the fitted curve at half-maximal effect; % of control where 0% means no effect; nearly all actives have a fitted effect of over 55% in size
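Image-based read-out: total Hoechst fluorescence of nuclei (405 nm excitation, 500-530 nm emission), with hits raising the fraction of high-intensity nuclei. SW480 colon cells incubated 48 hr with compounds at 37 C.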
RORgamma inh: inhibitors of mouse ROR gamma transcriptional activity. P51450. Drosophila S2 Gal4-RORgamma UAS-luciferase reporter, 20 h. Potency, µM (titrated, usually from 53.6 µM), for inactives: at the top dose activity change, negative = inhibition, hits mostly inhibitors. hit rate 5.4% among 310,000. AID 2551; also: potency is read from the fitted curve at half-maximal effect; % is scaled to controls: 0 for no effect and ±100 for the full control effect; nearly all actives have a fitted effect of over 60% in size
Target sequence (P51450 whole entry, looked up, the tested form may be a part): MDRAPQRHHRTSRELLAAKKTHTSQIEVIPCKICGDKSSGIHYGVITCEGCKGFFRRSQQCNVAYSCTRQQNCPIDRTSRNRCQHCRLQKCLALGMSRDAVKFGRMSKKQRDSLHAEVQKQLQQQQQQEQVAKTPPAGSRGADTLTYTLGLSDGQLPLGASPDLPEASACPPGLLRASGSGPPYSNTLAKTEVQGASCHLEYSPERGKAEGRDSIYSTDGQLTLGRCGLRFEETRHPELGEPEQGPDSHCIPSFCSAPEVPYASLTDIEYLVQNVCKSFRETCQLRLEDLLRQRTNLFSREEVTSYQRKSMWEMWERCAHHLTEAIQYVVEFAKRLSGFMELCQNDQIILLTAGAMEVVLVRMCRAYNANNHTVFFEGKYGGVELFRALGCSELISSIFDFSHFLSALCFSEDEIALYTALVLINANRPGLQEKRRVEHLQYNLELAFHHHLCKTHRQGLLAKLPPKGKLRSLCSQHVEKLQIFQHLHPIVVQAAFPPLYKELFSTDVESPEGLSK
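Stable Schneider cell line, Gal4 DNA-binding domain fused to ROR gamma, UAS-luciferase. Cmpd 1 hr RT → CuSO4 700 uM final → 20 hr RT → luciferase reagent 10 min → luminescence.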
MCF10A rereplic: induces DNA re-replication in MCF 10a normal breast cells | Potency, µM (doses to about 46.1 µM), without a hit: top-dose activity, positive = re-replication, usual class: activators | hit rate 2.9% among 350,000 | MCF 10A DNA re-replication, Hoechst nuclear intensity, 48 h | AID 624296; also: potency is read from the fitted curve at half-maximal effect; % of control where 0% means no effect; nearly all actives have a fitted effect of over 50% in size
Gal4-VP16 FLuc: Gal4-VP16 reporter inhibition counter-screen; Drosophila S2 Gal4-VP16 UAS-luciferase, luminescence, 20 h; Potency, µM (top dose mostly 53.6 µM), for the others: top-dose activity, negative = inhibition, most hits filed as inhibitors; hit rate 3.5% among 310,000; AID 2546;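 also: Gal4-VP16 expression switched on by copper sulfate through the metallothionein promoter; potency is read from the fitted curve at half-maximal effect; % is scaled to controls: 0 for no effect and ±100 for the full control effect; nearly all actives have a fitted effect of over 50% in size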
IL1B secr inh: blocks inflammasome-driven IL-1 beta release; THP-1 LPS/ATP IL-1B secretion, AlphaLISA, 16 h; stronger effect = lower value; activity change, % at 57.5 µM; hit rate 4.7% among 360,000; in the data active = activity change below about -50%; inconclusive = mostly about -30% to -49%; also: % is scaled to controls: 0 for no effect and ±100 for the full control effect
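Secreted IL-1B measured by AlphaLISA bead assay after 16 h compound exposure of THP-1 cells; compounds (final up to 57.5 uM) added 1 h before LPS (250 ng/mL) and ATP (1.25 mM) stimulation; lower signal means less secretion.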
The depositor's hits bear a star; ? = inconclusive; nt = no result shown; ! = repeats disagree; [ ] = another dose, or the depositor's remark. Shown are actives, neighbours in structure and some others; about 11% of the full set was active somewhere. Unless noted, calls follow the shape of the dose curve; as a rule, active = well fitted curve in the direction sought with a large enough effect; inconclusive = small, poorly fitted or top-dose-only effect, or another doubt; inactive = no such curve, though single readings can be large; an effect the other way counts as inactive or inconclusive.

SMILES | SW480 rerep | RORgamma inh | MCF10A rereplic | Gal4-VP16 FLuc | IL1B secr inh
N#CC(C#N)=NNc1ccc(-n2ccc(C(F)(F)F)n2)cc1 | ? | 5µM* | ? | 3.5µM* | -83*
c1ccc2c(c1)CCNC2 | nt | -10% | nt | -7% | nt
CC(C)C#N | nt | 3% | nt | 4% | nt
CN1CCC2(CC1)N=C(c1ccc(F)cc1)C(=S)N2 | 0% | 13µM* | -2% | 1% | -22
O=C(Nc1ccccc1)c1cc([N+](=O)[O-])ccc1N1CCNCC1 | -43% | -15% | -17% | -12%[10 µM] | 27
O=C(c1csnn1)N1CCC2(CC1)CN(Cc1ccncc1)C2 | nt | 33% | nt | -10% | nt
OCC[N+]12CCC(CC1)C(C(O)(c1ccccc1)c1ccccc1)C2 (centres undefined) | -7% | 1% | 3% | -6% | -17
C#CCOS(=O)OC1CCCCC1Oc1ccc(C(C)(C)C)cc1 (centres undefined) | nt | ? | nt | -23% | nt
Cc1cc(C(=O)Nc2ccc3c(c2)OCCO3)nn1C(C)(C)C | -1% | -5% | 9% | 11% | ?
CCn1nc(C)c(CN2CCCC(C(=O)c3cccc(OC(C)C)c3)C2)c1C (centres undefined) | -97% | 25% | 11% | 2% | 17
O=Nc1c(O)c2ccccc2c2ccccc12 | 1.8µM* | nt | 6.5µM* | nt | -76*
O=c1c2ccccc2c(C=Nc2ccc(O)cc2)c(O)n1Cc1ccccc1 | 21µM* | 37% | ? | 16% | -12
Cc1occc1C(=O)Nc1ccccc1 | nt | 35% | nt | 4% | nt
O=C(NCc1cccnc1)C(Cl)(Cl)Cl | -1% | -5% | 4% | 4% | 0
Cl/C=C/CCl | nt | 0% | nt | -1% | nt
c1coc(CNCCc2c[nH]c3ccccc23)c1 | -2% | 20% | ? | 8% | -14
CC[C@@]1(c2ccc(N)cc2)CCC(=O)NC1=O | 1% | 2%[16.9 µM] | 8% | 3%[17 µM] | nt
Cc1c(OCC(F)(F)F)ccnc1CS(=O)c1nc2ccccc2[nH]1 (centres undefined) | ? | 11µM*! | 15% | ? | 30
COc1ccc(-n2c(/C=C/c3ccc(O)c(OC)c3)nc3ccccc3c2=O)cc1 | ? | 24% | ? | 5% | -67*
CNC(C)C(O)c1ccc(O)cc1 (centres undefined) | 0% | -7% | 7% | -5% | nt
COCCOC(=O)c1c(C)n(C)c2ccc(OC(=O)N(C)C)cc12 | -13% | 36% | -12% | -2% | 3
C[C@H](NC(C)(C)C)C(=O)c1cccc(Cl)c1 | 1% | -6%[16.9 µM] | 3% | 10%[17 µM] | nt
COCCCNC(=S)NCCCNc1nc2cc(C)cc(C)c2cc1C#N | 22% | 6.3µM* | ? | ? | ?
Clc1cccc(CNCCc2ccc3c(c2)OCO3)c1 | 0% | -6% | 11% | 8% | -81*
O=NN(c1ccccc1)c1ccccc1 | nt | 3% | nt | 19% | nt
SMILES | SW480 rerep | RORgamma inh | MCF10A rereplic | Gal4-VP16 FLuc | IL1B secr inh
CN(C)c1ccc(NC(=O)CN2C(=O)CN=C(c3ccccc3)c3cc(Cl)ccc32)cc1 | 23% | 5% | -1% | 0% | -62*
Cc1nc(-c2nc(-c3c(C(=O)NNC(=O)c4ccc(Cl)cc4)noc3C)cs2)cs1 | 7% | 10µM* | ? | ? | 11
C=CCOC(C)=O | nt | 9% | nt | 3% | nt
COc1cccc(N2CCN(C(=O)C3CCCN(S(=O)(=O)c4ccc5c(c4)oc(=O)n5C)C3)CC2)c1 (centres undefined) | -26% | ? | 1% | -25% | 8
C[C@@H]1C[C@@H]([C@H](O)CC2CC(=O)NC(=O)C2)C(=O)[C@@H](C)C1 | -9% | 0.32µM*! | ? | 0.0089µM*! | -58*
O=C(Nc1cc(C(F)(F)F)ccc1O)Nc1cc(C(F)(F)F)ccc1O | nt | -29% | nt | ? | nt
NC(Cc1ccc(F)cc1)c1csc(Nc2ccccn2)n1 (centres undefined) | nt | nt | nt | nt | -51*
CCC1(OC(=O)CN)C(=O)OCc2c1cc1n(c2=O)Cc2cc3ccccc3nc2-1 (centres undefined) | 0% | ? | -7% | ? | -98*
COc1ccc(C2=NCC(=S)Nc3ccc(Cl)cc32)cc1Cl | -8% | 2.8µM* | 11% | 8.9µM* | 22
CC(C)[C@]1(O)[C@@H](OC(=O)c2ccc[nH]2)[C@@]2(O)[C@@]3(C)C[C@]4(O)O[C@@]5([C@H](O)[C@@H](C)CC[C@]35O)[C@@]2(O)C41C | nt | -30% | nt | -1% | nt
Cc1cc(C)c(Cn2c(C(=O)O)c(C=O)c3ccccc32)c(C)c1 | ? | ? | 6.5µM* | -6% | 40
Cc1cc(=O)oc2cc3c(cc12)CCCN3 | ? | -14% | 7.3µM* | 11% | 11
COc1ccc(C(=O)NC(=S)NNC(=O)c2cccnc2)cc1 | -26% | 16µM* | 10% | -13% | 32
Oc1ccc(-[n+]2c(-c3ccccc3)cc(-c3ccccc3)cc2-c2ccccc2)cc1 | -3% | nt | ? | nt | -95*
COC(=O)[C@@]1(Cc2ccccc2)[C@H]2c3cc(C(=O)N(C)C)n(C)c3C[C@H]2CN1C(=O)c1ccccc1 | nt | -14% | nt | -4% | nt
O=C1C=C2C=C[C@@H]3C[C@@]2(O1)[C@H]1CCCCN31 | nt | 6% | nt | 14% | nt
CC(C)c1ccc(N2C(=O)NC(=O)/C(=C\c3cnc(-c4ccccc4)nc3)C2=O)cc1 | -3% | 1% | 4% | -2% | -4
C=CCn1c(O)c(/C=C2/C=CC=N2)c(=O)[nH]c1=O | ? | -36% | 30% | 3% | 15
O=C(O)CCCCC1SCC2NC(=O)NC21 (centres undefined) | -88% | 10% | 19% | -4% | -56*
Cc1o[nH]c(=O)c1C[C@H](N)C(=O)O | nt | 30% | nt | -7% | nt
COc1cc(/C=N/Nc2ccc(S(N)(=O)=O)cc2)cc(OC)c1OC | -2% | 1% | ? | 0% | -2
O=C([O-])c1ccc(-[n+]2c(-c3ccccc3)cc(-c3ccccc3)cc2-c2ccccc2)cc1 | -9% | nt | 20% | nt | 22

Screening data from PubChem.
